# According to PubChem BioAssay:
# A number with no mark means an inactive call.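 Rule for the calls: active = inhibition at or above 50% relative to wild type and mutant plate controls; inactive = inhibition below 50%.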
# Assay: inhibitors of Chlamydomonas gravitaxis, primary screen, whole organism, Chlamydomonas reinhardtii, WT vs cilia-less mutant, absorbance, 96-well (AID 463189);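 note: 0% = wild type cc124 cells in DMSO and 100% = ciliumless bld1 mutant cells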
# Settings: OD600 absorbance, 2 days, at 10 µM, stronger effect = higher value
row,SMILES,inhibition
1,N[C@@H](Cn1cc(I)c(=O)[nH]c1=O)C(=O)O,9.47%
2,CC(O)C(C)OC(=O)[C@@H]1C[C@@H]2c3cccc4c3c(cn4C(C)C)C[C@H]2N(C)C1 (stereo partly specified),33.8%
3,CN1CCc2cc(O)cc3c2[C@H]1Cc1ccc(O)c(O)c1-3,-0.305%
4,OCc1cnc[nH]1,3.19%
5,Oc1ccc2c3c1O[C@H]1c4[nH]c5c(c4C[C@@]4(O)[C@@H](C2)N(CC2CC2)CC[C@]314)C[C@@]1(O)[C@H]2Cc3ccc(O)c4c3[C@@]1(CCN2CC1CC1)[C@H]5O4,-0.992%
6,c1ccc2nc(N3CCNCC3)ccc2c1,4.23%
7,COc1ccc2[nH]c3c(c2c1)CCNC3,-4.14%
8,c1ccc(C2CC2)c(OCC2=NCCN2)c1,3.8%
9,NC(Cn1oc(=O)[nH]c1=O)C(=O)O (stereo unspecified),-0.927%
10,NC(=O)CN1CCCC1=O,-12.5%
11,CCN(CC)C(=O)N[C@@H]1C=C2c3cccc4[nH]cc(c34)C[C@H]2N(C)C1,9.57%
12,Oc1cc2c(cc1O)[C@H]1c3ccccc3CN[C@@H]1CC2,-2.75%
13,NC(C(=O)O)c1cc(=O)[nH]o1 (stereo unspecified),6.42%
14,C[C@]12CC[C@H]3[C@@H](CCC4C[C@H](O)CC[C@@]43C)[C@@H]1CC[C@@H]2O (stereo partly specified),2.75%
15,O=[N+]([O-])c1ccc2nc(N3CCNCC3)ccc2c1,14.2%
16,CC(C)NP(=O)(NC(C)C)OP(=O)(NC(C)C)NC(C)C,5.29%
